The values below come from PubChem BioAssay (Tox21).

The nature of experiment [1]: Nuclear factor erythroid 2-related factor 2/antioxidant responsive element (Nrf2/ARE) small molecule agonists: qHTS cell viability counter screen in human keratinocytes (AID 1919968; active = well fitted curve in the direction sought with a large enough effect in the repeat runs; an effect the other way counts as inactive or inconclusive; also: nearly all actives have a fitted effect of over 55% in size; also: potency is read from the fitted curve at half-maximal effect). Put shortly:
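Seed 1,500 KeratinoSens cells per well, then incubate 5 h at 37 C/5% CO2. Add compounds in DMSO and incubate 23 h. Add CellTiter-Fluor, wait 1 h and read fluorescence.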
In general terms: qHTS replaces the single test concentration by a dilution series.

A short description of experiment [2]: Nuclear factor erythroid 2-related factor 2/antioxidant responsive element (Nrf2/ARE) small molecule agonists: luciferase reporter gene qHTS assay in human keratinocytes (AID 1919969). Also: nearly all actives have a fitted effect of over 35% in size.
Experiment [3] addresses Gonadotropin-releasing hormone receptor (Homo sapiens) (UniProt P30968). Kind of experiment: Human gonadotropin-releasing hormone receptor (GnRHR) small molecule agonists, calcium flux assay in GnRHR-HEK293 cells (AID 1920063). Also: nearly all actives have a fitted effect of over 35% in size. Put shortly: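 Cells: HEK293 stably expressing human GnRHR. Steps: overnight (18 h) culture, 1 h calcium dye loading at 37 C, compound addition, kinetic fluorescence read at 480/540 nm. Each compound tested at 15 concentrations in triplicate.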

The target in experiment [4] is KiSS-1 receptor (Homo sapiens) (UniProt Q969F8). Description: Human kisspeptin (KISS1R) small molecule agonists, calcium flux assay in KISS1R-HEK293 cells (AID 1920064; active = well fitted curve in the direction sought with a large enough effect in the repeat runs; an effect the other way counts as inactive or inconclusive). A digest of the protocol:
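Cells plated and incubated 18 h; dye added, 1 h at 37 C; compounds in DMSO pinned in; signal read at 480/540 nm every second for 3 min. Each compound tested at 15 concentrations in triplicate.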
For orientation: Calcium assays in cells follow changes in intracellular calcium, usually with a dye or a luminescent sensor.

Experiment [5] is described as follows: G protein-coupled receptor (GPCR) small molecule agonists, calcium flux assay: HEK293 wild type cell line counter screen (AID 1920065). Put shortly: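 Counter-screen of the Tox21 10K library for non-specific calcium release: dye-loaded cells received compounds in DMSO and were monitored by kinetic fluorescence (480/540 nm, 3 min). Fifteen concentrations, run in triplicate.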

Experiment [6] is described as follows: p53 small molecule agonists, cell-based qHTS assay with human liver microsomes (AID 1963577). A digest of the protocol:
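Compounds act here after metabolic activation: human liver microsomes and NADPH, both at 0.5 mg/mL final, were co-added to p53RE-bla cells. Incubation ran 16 h at 37 C, followed by LiveBLAzer detection.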

Experiment [7] can be described thus: p53 small molecule agonists, cell-based qHTS assay with rat liver microsomes (AID 1963578). A digest of the protocol:
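Read-out is beta-lactamase reporter fluorescence (LiveBLAzer, 2 h, room temperature, dark) in p53RE-bla cells treated 16 h at 37 C with compound, rat liver microsomes and NADPH, both 0.5 mg/mL final.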

Experiment [8] can be described thus: p53 small molecule agonists, cell-based qHTS assay with human liver microsomes: qHTS cell viability counter screen (AID 1963579). Also: nearly all actives have a fitted effect of over 45% in size. Put shortly:
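Cells carrying the p53 response-element beta-lactamase reporter are treated for 16 h at 37 C with test compounds in the presence of human liver microsomes and NADPH (both 0.5 mg/mL final); ATP-based CellTiter-Glo luminescence then reports viability.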

Experiment [9] is described as follows: p53 small molecule agonists, cell-based qHTS assay: qHTS cell viability counter screen (AID 1963581). Also: nearly all actives have a fitted effect of over 45% in size. Also: potency is read from the fitted curve at half-maximal effect. A digest of the protocol:
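Cells: HCT-116 with p53 response element-driven beta-lactamase. Treatment: 16 h, 37 C, compounds in DMSO. Read: CellTiter-Glo luminescence after 30 min RT.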

A short description of experiment [10]: p53 small molecule agonists, cell-based qHTS assay (AID 1963582; active = well fitted activation curve with a large enough effect in the signal ratio in the repeat runs, not every such curve was filed as active; the % refers to the signal ratio). Put shortly:
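Quantitative HTS in p53RE-bla cells: after a 5 h settling period, compounds delivered in DMSO were left on cells for 16 h at 37 C, and reporter induction was measured as fluorescence following 2 h substrate loading.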

In experiment [11] the target is 5-hydroxytryptamine receptor 2A (Homo sapiens) (UniProt P28223). Description: 5-hydroxytryptamine receptor 2A (HTR2A) small molecule agonists, cell-based qHTS assay (AID 1963587). Also: nearly all actives have a fitted effect of over 30% in size. Put shortly: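 Kinetic calcium-flux fluorescence (2 min, 1 sec intervals) after compound addition in agonist mode. HTR2A-CHO cells were cultured 18 h, then dye-loaded 1 h at 37 C.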
For experiment [12], the target named is Muscarinic acetylcholine receptor M1 (Homo sapiens) (UniProt P11229). Kind of experiment: Cholinergic receptor muscarinic 1 (CHRM1) small molecule antagonists, cell-based qHTS assay (AID 1963588). Also: nearly all actives have a fitted effect of over 40% in size. A digest of the protocol: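 CHRM1-CHO calcium-flux assay, antagonist mode. Cells were seeded 18 h, dye-loaded 1 h at 37 C and given compound for 5 min at RT, then acetylcholine was added at 50nM. FDSS fluorescence was read 3 min; 15 concentrations, three runs.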

For experiment [13] the target is unchanged. Description: Cholinergic receptor muscarinic 1 (CHRM1) small molecule agonists, cell-based qHTS assay (AID 1963589). Also: nearly all actives have a fitted effect of over 35% in size. Put shortly: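 Agonist-mode qHTS in CHO cells stably carrying human muscarinic M1. Intracellular calcium is tracked by fluorescence every second after compound transfer; each compound runs at 15 concentrations in three independent runs.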

Experiment [14] in a line: cAMP Responsive Elements (CRE) small molecule agonists, cell-based qHTS assay (AID 1963590). Put shortly: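 Agonist mode qHTS in CRE-bla HEK 293T cells: compounds dosed from DMSO for 3 h at 37 C/5% CO2, followed by LiveBLAzer B/G FRET substrate for 2 h at room temperature.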
Experiment [15] deals with Beta-2 adrenergic receptor (Homo sapiens) (UniProt P07550). Kind of experiment: Adrenergic beta2 receptor (ADRB2) small molecule antagonists, cell-based qHTS assay (AID 1963592). Also: nearly all actives have a fitted effect of over 50% in size. Also: potency is read from the fitted curve at half-maximal effect. A digest of the protocol:
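Cells (CHO, stable ADRB2 overexpression) incubated 18-20hr at 37C; compounds added from DMSO; agonist mix (1nM isoproterenol, 100uM IBMX, 25uM Ro-20-1724) added; 0.5hr RT; d2-cAMP and anti-cAMP-cryptate added; 1hr RT; 665/615 nm read.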

In experiment [16] the target is D(2) dopamine receptor (Homo sapiens) (UniProt P14416). Description: Dopamine D2 receptor (DRD2) small molecule agonists, cell-based qHTS assay (AID 1963594). Also: nearly all actives have a fitted effect of over 35% in size. Put shortly: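 cAMP accumulation in DRD2-HEK293 cells measured by HTRF after 1 h detection; compounds added 10 min before NKH477 (200nM […]) forskolin-analogue stimulation, 30 min at room temperature, with Ro20-1724 present at 0.1 mM final.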

Experiment [17] shares this target. Description: Dopamine D2 receptor (DRD2) small molecule antagonists, cell-based qHTS assay (AID 1963595; active = well fitted inhibition curve with a large enough effect in the signal ratio in the repeat runs, with a control signal flat; the % refers to the signal ratio). Put shortly:
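Antagonism was scored as restored cAMP in HEK293-DRD2 cells. These cells were stimulated with 200 nM NKH477 and 12 nM quinpirole for 30 min at room temperature, in the presence of 0.1 mM Ro20-1724.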

Experiment [18] is described as follows: cAMP Responsive Elements (CRE) small molecule antagonists, cell-based qHTS assay (AID 1963591; active = well fitted inhibition curve with a large enough effect in the signal ratio in the repeat runs, not every such curve was filed as active; the % refers to the signal ratio). A digest of the protocol:
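Antagonist mode: test compounds are co-incubated with the adenylyl cyclase activator NKH477 (0.25 uM final) on CRE-bla HEK293T cells for 3 h at 37 °C, followed by LiveBLAzer substrate loading.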

Experiment [19] has as its target 5-hydroxytryptamine receptor 2A (Homo sapiens) (UniProt P28223). Kind of experiment: 5-hydroxytryptamine receptor 2A (HTR2A) small molecule antagonists, cell-based qHTS assay (AID 1963586). Also: nearly all actives have a fitted effect of over 45% in size. A digest of the protocol: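 Antagonist-mode intracellular calcium assay: DOI (4 nM) added after 5 min compound pre-incubation at room temperature to dye-loaded HTR2A-CHO cells. Fluorescence followed for 3 min, sampled every second.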

Unmarked numbers belong to inactive results. Results filed as inconclusive are left out. Activity calls are given as the source filed them. Unless noted, calls follow the shape of the full dose curve.

Sequence of D(2) dopamine receptor (Homo sapiens) (P14416 whole entry, looked up): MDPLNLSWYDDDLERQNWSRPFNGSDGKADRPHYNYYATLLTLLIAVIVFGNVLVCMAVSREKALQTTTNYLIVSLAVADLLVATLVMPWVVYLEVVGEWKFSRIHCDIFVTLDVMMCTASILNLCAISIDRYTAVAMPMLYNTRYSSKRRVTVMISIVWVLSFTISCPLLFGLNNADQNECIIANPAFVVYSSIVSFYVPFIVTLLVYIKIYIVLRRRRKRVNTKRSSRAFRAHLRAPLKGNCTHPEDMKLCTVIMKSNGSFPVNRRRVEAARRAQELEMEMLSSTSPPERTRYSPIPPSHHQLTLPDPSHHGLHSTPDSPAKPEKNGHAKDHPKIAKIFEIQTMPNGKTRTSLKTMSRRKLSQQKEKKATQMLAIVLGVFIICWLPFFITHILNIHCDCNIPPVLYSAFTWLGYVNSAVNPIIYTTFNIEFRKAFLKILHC
Sequence of Muscarinic acetylcholine receptor M1 (Homo sapiens) (P11229 whole entry, looked up): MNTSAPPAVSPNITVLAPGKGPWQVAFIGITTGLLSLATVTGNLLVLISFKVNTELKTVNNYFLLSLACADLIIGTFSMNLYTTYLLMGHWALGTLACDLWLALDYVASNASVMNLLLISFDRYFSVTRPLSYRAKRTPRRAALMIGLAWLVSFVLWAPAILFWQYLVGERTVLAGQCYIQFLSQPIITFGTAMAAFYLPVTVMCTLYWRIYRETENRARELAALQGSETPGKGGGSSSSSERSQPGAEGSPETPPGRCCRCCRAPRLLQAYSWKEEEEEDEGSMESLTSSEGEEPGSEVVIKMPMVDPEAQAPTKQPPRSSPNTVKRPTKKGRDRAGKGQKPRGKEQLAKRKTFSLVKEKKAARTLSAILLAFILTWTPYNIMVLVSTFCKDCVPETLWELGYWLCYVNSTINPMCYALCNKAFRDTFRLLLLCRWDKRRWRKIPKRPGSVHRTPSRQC
Sequence of Beta-2 adrenergic receptor (Homo sapiens) (P07550 whole entry, looked up): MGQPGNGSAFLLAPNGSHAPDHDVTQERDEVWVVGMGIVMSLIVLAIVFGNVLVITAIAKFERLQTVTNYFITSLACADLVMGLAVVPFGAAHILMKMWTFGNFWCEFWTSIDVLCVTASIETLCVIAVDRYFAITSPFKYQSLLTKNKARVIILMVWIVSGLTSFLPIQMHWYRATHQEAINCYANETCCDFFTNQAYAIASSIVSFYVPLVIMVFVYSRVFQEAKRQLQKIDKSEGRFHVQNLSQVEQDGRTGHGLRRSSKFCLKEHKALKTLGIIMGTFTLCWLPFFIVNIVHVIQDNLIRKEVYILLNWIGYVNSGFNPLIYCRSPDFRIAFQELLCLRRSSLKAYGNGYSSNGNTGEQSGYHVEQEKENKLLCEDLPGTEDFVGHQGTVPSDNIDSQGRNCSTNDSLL
Sequence of KiSS-1 receptor (Homo sapiens) (Q969F8 whole entry, looked up): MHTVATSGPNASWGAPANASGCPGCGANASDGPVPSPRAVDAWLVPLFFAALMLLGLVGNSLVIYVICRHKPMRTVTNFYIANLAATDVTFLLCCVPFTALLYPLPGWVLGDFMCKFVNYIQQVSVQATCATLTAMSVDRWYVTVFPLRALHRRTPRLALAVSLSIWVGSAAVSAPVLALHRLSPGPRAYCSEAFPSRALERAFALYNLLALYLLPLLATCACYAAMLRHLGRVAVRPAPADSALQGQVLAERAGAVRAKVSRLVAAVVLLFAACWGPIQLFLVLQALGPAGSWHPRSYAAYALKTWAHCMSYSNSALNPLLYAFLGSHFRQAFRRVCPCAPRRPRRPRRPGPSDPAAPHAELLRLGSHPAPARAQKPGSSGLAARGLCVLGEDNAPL
Sequence of Gonadotropin-releasing hormone receptor (Homo sapiens) (P30968 whole entry, looked up): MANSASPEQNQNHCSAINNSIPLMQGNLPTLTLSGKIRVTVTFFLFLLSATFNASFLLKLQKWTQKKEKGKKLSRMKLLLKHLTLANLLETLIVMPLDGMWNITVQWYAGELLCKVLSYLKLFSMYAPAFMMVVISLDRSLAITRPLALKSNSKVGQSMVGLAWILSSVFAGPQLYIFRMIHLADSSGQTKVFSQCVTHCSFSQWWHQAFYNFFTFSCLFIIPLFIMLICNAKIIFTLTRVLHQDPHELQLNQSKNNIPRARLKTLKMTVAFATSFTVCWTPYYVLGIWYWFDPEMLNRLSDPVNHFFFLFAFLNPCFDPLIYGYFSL
Sequence of 5-hydroxytryptamine receptor 2A (Homo sapiens) (P28223 whole entry, looked up): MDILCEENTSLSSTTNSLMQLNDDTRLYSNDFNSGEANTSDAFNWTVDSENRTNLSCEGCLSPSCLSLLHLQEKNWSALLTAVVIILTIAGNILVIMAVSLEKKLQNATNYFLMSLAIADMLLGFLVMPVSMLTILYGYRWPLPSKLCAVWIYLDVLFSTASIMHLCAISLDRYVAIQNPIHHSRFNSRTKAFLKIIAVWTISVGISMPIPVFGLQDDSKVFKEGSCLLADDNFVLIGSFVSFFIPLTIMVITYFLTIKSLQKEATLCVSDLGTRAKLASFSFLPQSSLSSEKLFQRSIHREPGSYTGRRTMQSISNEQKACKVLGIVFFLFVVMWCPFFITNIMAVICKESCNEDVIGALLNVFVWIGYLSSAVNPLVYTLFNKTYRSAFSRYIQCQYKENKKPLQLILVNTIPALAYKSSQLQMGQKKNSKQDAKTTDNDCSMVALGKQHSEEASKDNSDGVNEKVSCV

With `CCC(=O)c1c(O)cc(O)cc1O`, the Potency entry in experiment [1], in experiment [2], in [3], in experiment [6], in experiment [7] and in [8] was “inactive” in each case. The Potency result in experiment [9], in experiment [10], in [11], in experiment [12], in [13] and in experiment [14] was “inactive” each time. Also, the Potency entry in [15], in experiment [16] and in [17] was “inactive” throughout. The outcome in experiment [4] and in experiment [5] was inactive.

For the compound `CCCCCCCCCCCc1ccccc1`, the Potency entry in experiment [1], in experiment [2], in experiment [3], in experiment [6], in experiment [7] and in [8] was “inactive” each time. Also, the Potency result in experiment [9], in experiment [10], in experiment [11], in [12], in experiment [13] and in [14] was “inactive” throughout. For the same compound, the Potency result in experiment [18], in [15], in experiment [16] and in experiment [17] was “inactive” each time. The result in experiment [4] and in experiment [5] was inactive.

As for `C=CC(C)(O)CCCC(C)CCCC(C)CCCC(C)C` (stereo unspecified), the Potency entry in experiment [1], in experiment [2], in experiment [3], in [6], in experiment [7] and in [8] was “inactive” each time. In addition, the Potency result in experiment [9], in experiment [10], in experiment [19], in experiment [11], in [12] and in experiment [13] was “inactive” each time. For the same compound, the Potency result in [14], in experiment [18], in experiment [15], in experiment [16] and in experiment [17] was “inactive” throughout. Besides, the result in experiment [4] and in experiment [5] was inactive.

Regarding `CC/C=C\CCOC(C)=O`, the Potency entry in experiment [1], in experiment [2], in [3], in experiment [6], in experiment [7] and in experiment [8] was “inactive” in each case. In addition, the Potency entry in [9], in experiment [10], in experiment [19], in experiment [11], in [12] and in experiment [13] was “inactive” each time. For the same compound, the Potency entry in experiment [14], in [18], in [15], in experiment [16] and in experiment [17] was “inactive” in each case. Further, the outcome in experiment [4] and in [5] was inactive.

As to `CCCN(CCC)c1c([N+](=O)[O-])cc(C(F)(F)F)c(N)c1[N+](=O)[O-]`, the Potency in [1] is 24.3 µM (active); in experiment [9], 18.2 µM (active). Besides, the Potency entry in experiment [2], in experiment [3], in experiment [6], in experiment [7], in experiment [8] and in experiment [10] was “inactive” in each case. Also, the Potency result in experiment [11], in [13], in [15] and in [16] was “inactive” throughout. In addition, the result in [4] and in [5] was inactive.

`O=C(Nc1ccccc1)Nc1ccccc1`: the Potency result in experiment [1], in [2], in experiment [3], in experiment [6], in experiment [7] and in [8] was “inactive” in each case. For the same compound, the Potency entry in experiment [9], in [10], in [19], in experiment [11], in [12] and in [13] was “inactive” in each case. In addition, the Potency entry in experiment [16] and in [17] was “inactive” throughout. The result in experiment [4] and in experiment [5] was inactive. In addition, the Potency in experiment [15] was 68.9 µM (active).

In the case of `CCCCCCCCCCOS(=O)(=O)O`, the Potency entry in [1], in experiment [2], in experiment [3], in experiment [6], in [7] and in experiment [8] was “inactive” in each case. Also, the Potency result in experiment [9], in experiment [10], in [19], in experiment [11], in experiment [12] and in experiment [13] was “inactive” each time. The Potency result in experiment [18], in [15] and in experiment [16] was “inactive” each time. The result in [4] and in experiment [5] was inactive.
